Consider 23 sequences from the OligoGym collection.
Note: reference of the scale not given here.

The first assay addresses SASH1. Put plainly: pooled miR-30 sensor sort-seq; sequence = guide strand. The following applies: shRNA.
Consider TTTCGTAGCATCCTGAGTCTCG, for which the sensor-assay potency score (higher = more potent) is 0.799.

Regarding TTGAGCTTGAGTGAGTCTGTGT, the sensor-assay potency score (higher = more potent) is 0.495.

TAACCTCTTAAACTTCACCGAC: the sensor-assay potency score (higher = more potent) is -0.612.

Sequence TAATGTACAATAACTCTTGAGT showed a sensor-assay potency score (higher = more potent) of -0.698.

In turn, TAGTTGTCAATTTCTGAGGTTC registered a sensor-assay potency score (higher = more potent) of -0.0207.

TTTTAGGTTAATCCGATCCAGG came in with a sensor-assay potency score (higher = more potent) of -1.32.

Consider TTGACCATCATCATTAGCTGAA, for which the sensor-assay potency score (higher = more potent) was 0.388.

In the case of TATTTTTTAGACATTCTCTTTC, the sensor-assay potency score (higher = more potent) was -0.235.

For the sequence TTCAGGTACAATCTGAGGGGGC, the sensor-assay potency score (higher = more potent) is -0.224.

For TAGATGAACTTGAACGTGCCGA, the sensor-assay potency score (higher = more potent) is 0.105.

Sequence TAACTCTTGAGTCTGTTACTTT showed a sensor-assay potency score (higher = more potent) of -0.488.

The next assay addresses SASH3. The assay is described as above. The following applies: shRNA.
On to TTCTGGAATGTTATCATCCAGA, for which the sensor-assay potency score (higher = more potent) was -1.05.

Regarding TGACCATCTGTAATCAGCCTTG, the sensor-assay potency score (higher = more potent) was -0.932.

The sequence TAGTCCAGCAGCAGCTCGGCGG gave a sensor-assay potency score (higher = more potent) of -1.4.

The sequence TTGAGCAGGAGGGTGGATGTGT returned a sensor-assay potency score (higher = more potent) of -0.276.

TTGAAGTCTTCCAGTGTCTGGT showed a sensor-assay potency score (higher = more potent) of 0.225.

In the case of TTGGCAAAATCCTTGAAGCTGC, the sensor-assay potency score (higher = more potent) is -0.67.

TTGACCATCTGTAATCAGCCTT yielded a sensor-assay potency score (higher = more potent) of 0.123.

Consider TTTTAGACTGACCTGAAACATT, for which the sensor-assay potency score (higher = more potent) was -1.36.

Take TGATCTGGATCACATCTCCTTT: the sensor-assay potency score (higher = more potent) is -1.14.

Regarding TAGGGTTTTTAGACTGACCTGA, the sensor-assay potency score (higher = more potent) turned out to be 0.692.

In turn, TAGCTTTTACCAAAGTTCCTGG registered a sensor-assay potency score (higher = more potent) of -0.621.

In turn, ATCATCTTGCCCATCTTCCTGT registered a sensor-assay potency score (higher = more potent) of -0.431.
